Values without a mark were called inactive. Calls of active or inactive are those of the source.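 Rule for the calls, unless noted: active = inhibition above 50%; inactive = the rest.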

The first assay can be described thus: antimalarial activity against Dd2 strain (AID 2302;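 active = growth inhibition above 50% at the single 2 µM test dose, taken to imply half-maximal potency below 2 µM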;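 note: 0% = DMSO untreated growth and 100% = chloroquine plus artemisinin killed control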). The conditions noted are these: P. falciparum Dd2 in RBCs, LDH growth readout, 72 h; at 2 µM; hits give high values.
On to `CC(=O)Nc1ccc(C(=O)Nc2ccc(-c3cccc(-c4nc5ccccc5[nH]4)c3)cc2)cn1`, for which the growth inhibition is 84% (active).

As to `Cc1cc2c(cc1C(F)(F)F)N(C(=O)Nc1cccc(C(=O)NC3CCN(Cc4ccccc4)CC3)c1)CC2`, the growth inhibition is -5%.

With `Fc1ccc2nc(-c3cccc(-c4cccc(CNCCc5ccncc5)c4)c3)[nH]c2c1`, the growth inhibition was 88% (active).

The next assay in a line: HepG2 cytotoxicity, primary screen, cytotoxicity control for P. falciparum antimalarial project, cell-based, ATP luminescence (AID 2303).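 Note: 0% = DMSO wells and 100% = digitonin-killed cells.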 The conditions noted are these: HepG2 viability, 24-48 h, at 10 µM, hits give high values.
Take `CN(C)CCCNCc1ccc(-c2ccc(C(F)(F)F)cc2)cc1`: the inhibition was 30%.

`Fc1ccccc1COc1ccc(Nc2ncnc3ccc(-c4nnc(C(F)(F)F)o4)cc23)cc1Cl`: the inhibition is 7%.

In the case of `O=C(Nc1ccc([N+](=O)[O-])cc1)c1nn(-c2ccccc2)cc1N=Cc1cccc(O)c1`, the inhibition was 10%.

Turning to `Cc1cccc2[nH]c(-c3ccc(-c4ccc(NC(=O)N[C@@H]5C[C@H]5c5ccccc5)cc4)cc3)nc12`, the inhibition was 28%.

Take `O=c1cc(NCCCCNCc2ccc(Br)c(Br)c2)[nH]c2ccccc12`: the inhibition is 13%.

Turning to `O=S1N=C(NCCCN(Cc2cccs2)c2ccccn2)C(NCc2ccccc2)=N1` (stereo not drawn), the inhibition was 10%.

For `COc1ccccc1NC(=O)NC1CCN(CCCCCNC(=O)/C=C/c2ccc(Cl)c(Cl)c2)CC1`, the inhibition is 4%.

In the case of `CC(=O)Oc1cc(C)ccc1C1CCN(CCCCNC(=O)c2ccc(-c3ccc(C(F)(F)F)cc3)cc2)CC1`, the inhibition is 54% (active).

For the molecule `O=c1cc(NCCCNCc2csc(Br)c2Sc2ccc(Cl)cc2)[nH]c2ccccc12`, the inhibition is 5%.

In the case of `Cc1cccc2[nH]c(-c3ccc(-c4cccc(NC(=O)Nc5ccsc5)c4)s3)nc12`, the inhibition was 30%.

On to `CCCCCCP(=O)(COc1ccc(CCN(CC(O)COc2cccc3[nH]c(C(N)=O)cc23)CC(O)COc2cccc3[nH]c(C(N)=O)cc23)cc1)OCCCC` (stereo not drawn), for which the inhibition is -10%.

`COc1ccc(-c2csc3ncnc(Cl)c23)cc1`: the inhibition was -15%.

As for `C[C@H](Cc1ccc(Oc2ccc(C[C@@H](C)NC[C@H](O)c3cccc(Cl)c3)cc2)cc1)NC[C@H](O)c1cccc(Cl)c1`, the inhibition is 99% (active).

Turning to `CCCCCCCN1CC[C@@H](CCCc2ccnc3ccc(OCCN4CCNCC4)cc23)[C@@H](CC)C1`, the inhibition was 82% (active).

On to `O=C(Cc1ccc(-c2ccccc2)cc1)N[C@H]1CCN(Cc2ccc(OCCCN3CCCCC3)cc2)C1`, for which the inhibition is 36%.

With `Cc1cc(C)n(-c2nc(Nc3cccc(C(F)(F)F)c3)nc(-n3nc(C)cc3C)n2)n1`, the inhibition is -8%.

With `O=C(NCc1cccc(F)c1)Nc1cccc(-c2ccc(-c3nc4ccc(F)cc4[nH]3)cc2)c1`, the inhibition is 46%.

As to `NC(=O)C1CCN(Cc2cccc(-c3ccc(-c4nc5ccc(C(F)(F)F)cc5[nH]4)cc3)c2)CC1`, the inhibition is 7%.

As for `CCCC[C@@H](C(=O)NCCc1ccc(Cl)cc1)N1C(=O)CCC1C(=O)Nc1ccc(Cl)c(Cl)c1` (stereo partly drawn), the inhibition is 4%.

`Nc1ncc(-c2ccc(F)cc2)c2ccc(-c3cccc(F)c3)cc12`: the inhibition is 34%.

`c1ccc(CCNCc2ccc(-c3cccc(-c4nc5ccccc5[nH]4)c3)cc2)nc1`: the inhibition is 36%.

As for `CCCCN1CCN(CCCCNc2c3ccccc3nc3ccccc23)CC1`, the inhibition was 27%.

As to `CCCCCCN1CCCN(Cc2ccc(C(=O)Nc3ccc(Cl)cc3)cc2)CC1`, the inhibition is 50% (active).

As to `COc1ccc(-c2cccc(NC(=O)c3ccc(C#N)cc3)c2)cc1CN1CCCN(C)CC1`, the inhibition was 22%.

Take `CCCCCN1CCCC(NS(=O)(=O)c2ccc(C(=O)Nc3ccc(C(F)(F)F)cc3)cc2)C1` (stereo not drawn): the inhibition is 41%.

Regarding `Cc1cc(O)c(CN(C)Cc2ccc(N(C)C)cc2)cc1C(C)C`, the inhibition is 3%.

Turning to `CNC(=O)CSc1nnc(-c2ccc(C)cc2)c(-c2ccc(C)cc2)n1`, the inhibition is 2%.

For `Cc1cc(C)c(NC(=O)NC2CCN(CCCCCNC(=O)/C=C/c3ccc(Cl)c(Cl)c3)CC2)c(C)c1`, the inhibition was 30%.

With `Cn1c(=O)n(C)c2cc(CNCCNc3ccnc4cc(Cl)ccc34)ccc21`, the inhibition was 17%.

`CC(OC(=O)c1ccc(C(=O)NCC2CC2)cc1)C(C)(C)C` (stereo not drawn): the inhibition was 10%.

On to `CCc1c(CCNCCCCCCNCCc2ccc([N+](=O)[O-])cc2)ccc(O)c1O`, for which the inhibition was 5%.

Consider `CS(=O)(=O)c1ccc(CCNCc2ccc(-c3cccc(-c4nc5ccccc5[nH]4)c3)cc2)cc1`, for which the inhibition was 40%.

On to `CC[C@H](C)CNC(=O)c1cncc(-c2cccc(CNCCCc3ccccc3)c2)c1`, for which the inhibition was 9%.

`Cc1cccc2[nH]c(-c3ccc(-c4cccc(NC(=O)c5ccncc5)c4)cc3)nc12`: the inhibition is 46%.

Turning to `Cc1cc2nc(/N=C(\N)NC(=O)NC3CCCCC3)nc(C)c2cc1C`, the inhibition is 20%.

For the molecule `CN1CCN(CCCN(Cc2ccc(-c3cccc(CNC4CCCC4)c3)cc2)C(=O)/C=C/c2ccccc2)CC1`, the inhibition was 36%.

For the molecule `CCNc1cc(C(=O)N[C@@H](Cc2ccccc2)[C@H](O)CNC2CCC(C(C)(C)C)CC2)cc(N2CCCC2=O)c1` (stereo partly drawn), the inhibition is 38%.

As for `CC(=O)Nc1ccc(C(=O)Nc2ccc(-c3cccc(-c4nc5ccccc5[nH]4)c3)cc2)cn1`, the inhibition was 34%.

On to `Cc1cc2c(cc1C(F)(F)F)N(C(=O)Nc1cccc(C(=O)NC3CCN(Cc4ccccc4)CC3)c1)CC2`, for which the inhibition is 19%.

Turning to `Fc1ccc2nc(-c3cccc(-c4cccc(CNCCc5ccncc5)c4)c3)[nH]c2c1`, the inhibition was 22%.

What is called inhibition is the relative decrease from the control value, in per cent.

The values above are taken from PubChem BioAssay.
